Assay results as given in the OligoGym collection.

Target: TAF3
Assay: pooled miR-30 sensor sort-seq; sequence = guide strand
Conditions: shRNA
Also: reference of the scale not given here.

Sequence | sensor-assay potency score (higher = more potent)
TTGTCCTTCTTCTTGTTCGCAC | 0.171
TTCTTGTTCGCACACTTGGGGC | -1.41
TATCTTTATCTTTCTTGCCTTT | -0.809

Target: TAF4
Assay: as above
Conditions: shRNA

Sequence | sensor-assay potency score (higher = more potent)
TTAACTGTTCTGGATCTTCTTG | -0.704
TAGACATACACCTACATAGTAA | -0.674
TACATAACTTACTACATCTGGA | -0.0503
TATTCTTGCACTTTCTTCTGAC | 0.569
TATTTTTCTGTGCAGCAGCTGC | -0.881
TTACCTATTTCTAATATTCTTC | -0.515
TTTGTCGCGTGAACTGTCTGGG | 0.638
TAACTGTTCTGGATCTTCTTGT | 0.732
TTAATGTCATCATCGTCCCGAA | -0.403
ATTAATGTCATCATCGTCCCGA | 0.127
TACATCTGGATGTAATTCCGTT | -0.473
TTAAGTTCTCGGTATAACCTGC | 0.0759

Target: TAF5
Assay: as above
Conditions: shRNA

Sequence | sensor-assay potency score (higher = more potent)
TAGTATTCTTCATACATTGTGG | -0.781
TTGAATCTGCAAAACCTCCAGC | 0.0484
TTATCTTATCCAACTTATCTGA | -0.244
TAAGTGAACAGACTGTATCAGT | -0.556
TTGTTTGACACTACGAAGCTTT | 0.143
TATCTGTTGCTTACTACGCGGC | -0.346
TTGATTGTAGACTAGCTCCAAG | -0.676
TATCTTATCCAACTTATCTGAA | -0.846
TATCTGAATCTTTCAACTCAGG | -1.06
TAAGACTAGATAATACTCGTAG | 0.809
TAATCGAACTGTATTATCCATT | -0.885
TAATACTCGTAGGTCATCCTGG | 0.422

Target: TARBP2
Assay: as above
Conditions: shRNA

Sequence | sensor-assay potency score (higher = more potent)
TTTGAGAAGGTCGTACACAGGC | -0.0476
TAGGACTACAGATGGAACTGGG | 0.0896
TCGTACACAGGCGTCTTCCCTA | -0.68
TGAATTTCGTAGAGAATCCCAG | -0.515
TTTCTGCACCACCAGCTCCTGC | -1.56
TCCTGCAGAAGGCTGATCGGGG | -1.33
TTTCGTAGAGAATCCCAGGTGC | 0.652
TATTCTGGTCCCATACTCCTGC | 0.18
TTTCGAAGACCATCCAGGCGGG | -0.916
TTGCAGAGCCATGACACACAGT | -0.909
TTCTCTCCTACTGAATTTCGTA | -0.854
TGCTGCAGCAGTAAAAACCGGA | -0.386
